Experimental data taken from the supplement of paper PMC11732987, “Enantioselective OTUD7B fragment discovery through chemoproteomics screening and high-throughput optimisation” (Communications Chemistry, 2025).

Legend:
Assay in all cases: log2 ratio of Biotin-Ahx-Ub-VS probe labelling (fragment/DMSO); higher = less target engagement (more negative = stronger competition), active = hit call of the paper (q ≤ 0.05, log2 ratio ≤ -1)
Settings in all cases: compound concentration: 200 uM; treatment time: 3 h
[1] = biological target: T1, USP42 (UniProt Q9H9J4)
T1 sequence (whole entry): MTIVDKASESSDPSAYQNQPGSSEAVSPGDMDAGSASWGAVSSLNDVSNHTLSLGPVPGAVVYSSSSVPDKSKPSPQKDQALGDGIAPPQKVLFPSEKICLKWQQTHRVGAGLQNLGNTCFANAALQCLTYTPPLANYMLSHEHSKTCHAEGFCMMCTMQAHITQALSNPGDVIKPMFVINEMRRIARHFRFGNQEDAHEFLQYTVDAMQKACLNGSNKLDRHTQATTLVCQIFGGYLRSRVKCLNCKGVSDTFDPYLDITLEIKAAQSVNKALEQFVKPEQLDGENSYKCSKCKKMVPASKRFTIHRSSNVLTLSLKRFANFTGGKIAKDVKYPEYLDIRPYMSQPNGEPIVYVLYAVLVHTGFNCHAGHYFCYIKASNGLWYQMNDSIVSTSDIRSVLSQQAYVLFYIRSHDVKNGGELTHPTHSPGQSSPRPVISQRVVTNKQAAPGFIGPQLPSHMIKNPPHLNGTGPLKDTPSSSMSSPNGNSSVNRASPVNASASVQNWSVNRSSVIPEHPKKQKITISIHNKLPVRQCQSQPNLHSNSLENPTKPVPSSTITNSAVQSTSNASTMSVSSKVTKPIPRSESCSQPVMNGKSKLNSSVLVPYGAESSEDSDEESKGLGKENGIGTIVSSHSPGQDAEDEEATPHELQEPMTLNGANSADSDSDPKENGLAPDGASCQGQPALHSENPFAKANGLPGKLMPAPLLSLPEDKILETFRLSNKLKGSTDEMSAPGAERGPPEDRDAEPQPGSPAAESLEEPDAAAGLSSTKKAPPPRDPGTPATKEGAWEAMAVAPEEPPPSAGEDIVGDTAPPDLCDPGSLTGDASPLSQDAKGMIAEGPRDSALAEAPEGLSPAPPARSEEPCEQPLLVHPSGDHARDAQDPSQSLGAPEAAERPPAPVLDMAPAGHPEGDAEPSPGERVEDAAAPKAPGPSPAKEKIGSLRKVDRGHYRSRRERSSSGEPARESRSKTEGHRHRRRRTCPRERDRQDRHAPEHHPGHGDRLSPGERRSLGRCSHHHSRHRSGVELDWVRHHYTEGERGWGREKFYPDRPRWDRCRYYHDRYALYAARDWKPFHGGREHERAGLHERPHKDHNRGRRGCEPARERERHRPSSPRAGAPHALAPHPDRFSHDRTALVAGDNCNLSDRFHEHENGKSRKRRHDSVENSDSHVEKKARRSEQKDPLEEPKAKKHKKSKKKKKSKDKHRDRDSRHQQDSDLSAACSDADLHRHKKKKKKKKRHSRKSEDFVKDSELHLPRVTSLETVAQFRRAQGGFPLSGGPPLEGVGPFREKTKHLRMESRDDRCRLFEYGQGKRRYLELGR
How it was run: (§1)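 Labelled DUBs from HEK293T lysate were NeutrAvidin-enriched, digested with LysC and trypsin, and run by diaPASEF LC-MS/MS. Before that, each 495 µg sample in Tris/CHAPS/IGEPAL buffer with protease inhibitors was treated in triplicate with fragment at 200 µM or vehicle for 3 h, then with Biotin-Ahx-Ub-VS at 0.5 µM final for 1 h. Values are average log2 ratios of fragment over vehicle by unpaired t-test, based on global-median-normalised Spectronaut label-free quantities from proteins with ≥2 unique peptides.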

[2] = biological target: USP46 (UniProt P62068)
How it was run: as §1

[3] = biological target: T2, USP47 (UniProt Q96K76)
T2 sequence (whole entry): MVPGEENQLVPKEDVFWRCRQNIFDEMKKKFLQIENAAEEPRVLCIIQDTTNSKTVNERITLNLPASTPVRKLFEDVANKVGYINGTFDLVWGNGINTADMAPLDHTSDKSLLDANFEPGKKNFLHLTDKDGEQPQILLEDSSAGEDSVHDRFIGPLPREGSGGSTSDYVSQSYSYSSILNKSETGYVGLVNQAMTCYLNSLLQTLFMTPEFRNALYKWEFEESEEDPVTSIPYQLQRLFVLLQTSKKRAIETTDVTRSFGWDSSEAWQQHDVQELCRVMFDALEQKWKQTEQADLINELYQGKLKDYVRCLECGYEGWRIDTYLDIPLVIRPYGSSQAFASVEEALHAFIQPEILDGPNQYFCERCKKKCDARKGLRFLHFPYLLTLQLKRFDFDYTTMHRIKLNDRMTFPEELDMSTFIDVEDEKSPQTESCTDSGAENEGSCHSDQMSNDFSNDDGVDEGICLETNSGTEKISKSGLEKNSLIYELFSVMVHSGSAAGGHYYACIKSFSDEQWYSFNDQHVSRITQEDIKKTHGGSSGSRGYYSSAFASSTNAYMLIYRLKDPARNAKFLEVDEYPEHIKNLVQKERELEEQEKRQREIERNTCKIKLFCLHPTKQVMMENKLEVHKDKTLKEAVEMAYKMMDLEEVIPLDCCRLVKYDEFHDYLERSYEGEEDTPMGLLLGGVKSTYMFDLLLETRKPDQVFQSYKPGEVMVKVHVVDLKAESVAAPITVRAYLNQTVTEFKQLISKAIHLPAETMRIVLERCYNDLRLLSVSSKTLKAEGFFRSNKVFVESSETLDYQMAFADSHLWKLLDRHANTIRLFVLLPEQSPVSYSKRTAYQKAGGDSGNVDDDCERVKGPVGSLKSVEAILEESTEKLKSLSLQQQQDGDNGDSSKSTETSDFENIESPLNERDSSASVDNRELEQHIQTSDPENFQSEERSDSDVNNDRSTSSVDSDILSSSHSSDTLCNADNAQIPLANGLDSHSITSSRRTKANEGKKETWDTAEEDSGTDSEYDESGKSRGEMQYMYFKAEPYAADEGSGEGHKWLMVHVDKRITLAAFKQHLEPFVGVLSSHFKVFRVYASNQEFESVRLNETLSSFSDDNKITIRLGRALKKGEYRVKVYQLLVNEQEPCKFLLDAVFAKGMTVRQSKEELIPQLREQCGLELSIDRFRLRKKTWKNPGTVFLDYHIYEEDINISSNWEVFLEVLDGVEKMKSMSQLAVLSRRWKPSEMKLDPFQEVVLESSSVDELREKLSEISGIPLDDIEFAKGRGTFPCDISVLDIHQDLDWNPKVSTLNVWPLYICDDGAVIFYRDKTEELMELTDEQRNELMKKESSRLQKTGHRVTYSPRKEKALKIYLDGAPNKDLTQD
How it was run: as §1

[4] = biological target: T3, USP48 (UniProt Q86UV5)
T3 sequence (whole entry): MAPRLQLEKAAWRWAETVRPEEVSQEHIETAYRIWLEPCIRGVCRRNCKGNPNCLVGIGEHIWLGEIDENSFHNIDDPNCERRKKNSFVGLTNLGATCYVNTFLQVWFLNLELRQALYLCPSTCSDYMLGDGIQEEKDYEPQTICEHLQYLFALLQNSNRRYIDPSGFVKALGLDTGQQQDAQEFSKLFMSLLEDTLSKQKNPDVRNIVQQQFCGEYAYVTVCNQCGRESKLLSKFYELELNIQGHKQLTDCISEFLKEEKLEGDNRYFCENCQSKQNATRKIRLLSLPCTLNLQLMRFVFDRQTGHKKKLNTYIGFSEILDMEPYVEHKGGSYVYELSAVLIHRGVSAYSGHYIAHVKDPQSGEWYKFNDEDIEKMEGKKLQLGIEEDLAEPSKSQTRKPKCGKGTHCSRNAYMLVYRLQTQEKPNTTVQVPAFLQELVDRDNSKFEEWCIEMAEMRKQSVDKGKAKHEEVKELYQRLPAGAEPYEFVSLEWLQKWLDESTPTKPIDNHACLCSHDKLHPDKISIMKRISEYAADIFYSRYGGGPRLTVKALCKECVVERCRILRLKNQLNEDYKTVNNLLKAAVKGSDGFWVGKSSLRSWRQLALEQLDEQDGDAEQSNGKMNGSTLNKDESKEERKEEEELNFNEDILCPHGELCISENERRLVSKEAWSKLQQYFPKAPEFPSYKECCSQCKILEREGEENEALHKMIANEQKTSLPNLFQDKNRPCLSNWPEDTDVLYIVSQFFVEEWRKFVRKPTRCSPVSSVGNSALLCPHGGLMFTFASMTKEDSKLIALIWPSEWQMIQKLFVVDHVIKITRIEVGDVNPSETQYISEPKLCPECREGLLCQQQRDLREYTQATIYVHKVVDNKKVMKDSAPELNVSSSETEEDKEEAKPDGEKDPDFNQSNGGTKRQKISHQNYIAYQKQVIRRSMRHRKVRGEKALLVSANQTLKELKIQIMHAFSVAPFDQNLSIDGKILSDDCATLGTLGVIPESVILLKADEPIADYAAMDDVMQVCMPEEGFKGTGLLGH
How it was run: as §1

[5] = biological target: T4, USP5 (UniProt P45974)
T4 sequence (whole entry): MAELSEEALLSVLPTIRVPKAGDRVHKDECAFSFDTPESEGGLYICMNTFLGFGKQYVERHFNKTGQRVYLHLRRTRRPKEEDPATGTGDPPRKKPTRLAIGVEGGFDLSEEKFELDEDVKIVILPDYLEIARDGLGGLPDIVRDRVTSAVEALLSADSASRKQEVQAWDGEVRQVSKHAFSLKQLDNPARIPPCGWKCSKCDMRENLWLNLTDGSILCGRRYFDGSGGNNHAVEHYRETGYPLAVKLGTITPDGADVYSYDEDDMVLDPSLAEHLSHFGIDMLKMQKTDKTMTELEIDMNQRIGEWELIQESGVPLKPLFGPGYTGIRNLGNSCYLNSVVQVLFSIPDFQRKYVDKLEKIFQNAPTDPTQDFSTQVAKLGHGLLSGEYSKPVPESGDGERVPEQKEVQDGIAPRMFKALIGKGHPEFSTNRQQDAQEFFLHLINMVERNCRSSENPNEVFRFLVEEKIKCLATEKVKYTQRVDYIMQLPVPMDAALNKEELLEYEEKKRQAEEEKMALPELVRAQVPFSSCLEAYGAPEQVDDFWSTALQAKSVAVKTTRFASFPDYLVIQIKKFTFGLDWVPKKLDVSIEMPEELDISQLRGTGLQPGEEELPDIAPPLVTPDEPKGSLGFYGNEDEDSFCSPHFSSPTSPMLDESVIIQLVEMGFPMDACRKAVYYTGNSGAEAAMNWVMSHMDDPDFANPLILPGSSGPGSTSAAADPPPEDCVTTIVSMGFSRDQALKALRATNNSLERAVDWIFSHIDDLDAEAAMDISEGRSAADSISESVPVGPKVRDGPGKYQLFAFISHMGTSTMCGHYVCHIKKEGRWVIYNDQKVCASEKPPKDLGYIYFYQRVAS
How it was run: as §1

[6] = biological target: USP54 (UniProt Q70EL1)
How it was run: as §1

[7] = biological target: USP7 (UniProt Q93009)
How it was run: as §1

[8] = biological target: T5, USP8 (UniProt P40818)
T5 sequence (whole entry): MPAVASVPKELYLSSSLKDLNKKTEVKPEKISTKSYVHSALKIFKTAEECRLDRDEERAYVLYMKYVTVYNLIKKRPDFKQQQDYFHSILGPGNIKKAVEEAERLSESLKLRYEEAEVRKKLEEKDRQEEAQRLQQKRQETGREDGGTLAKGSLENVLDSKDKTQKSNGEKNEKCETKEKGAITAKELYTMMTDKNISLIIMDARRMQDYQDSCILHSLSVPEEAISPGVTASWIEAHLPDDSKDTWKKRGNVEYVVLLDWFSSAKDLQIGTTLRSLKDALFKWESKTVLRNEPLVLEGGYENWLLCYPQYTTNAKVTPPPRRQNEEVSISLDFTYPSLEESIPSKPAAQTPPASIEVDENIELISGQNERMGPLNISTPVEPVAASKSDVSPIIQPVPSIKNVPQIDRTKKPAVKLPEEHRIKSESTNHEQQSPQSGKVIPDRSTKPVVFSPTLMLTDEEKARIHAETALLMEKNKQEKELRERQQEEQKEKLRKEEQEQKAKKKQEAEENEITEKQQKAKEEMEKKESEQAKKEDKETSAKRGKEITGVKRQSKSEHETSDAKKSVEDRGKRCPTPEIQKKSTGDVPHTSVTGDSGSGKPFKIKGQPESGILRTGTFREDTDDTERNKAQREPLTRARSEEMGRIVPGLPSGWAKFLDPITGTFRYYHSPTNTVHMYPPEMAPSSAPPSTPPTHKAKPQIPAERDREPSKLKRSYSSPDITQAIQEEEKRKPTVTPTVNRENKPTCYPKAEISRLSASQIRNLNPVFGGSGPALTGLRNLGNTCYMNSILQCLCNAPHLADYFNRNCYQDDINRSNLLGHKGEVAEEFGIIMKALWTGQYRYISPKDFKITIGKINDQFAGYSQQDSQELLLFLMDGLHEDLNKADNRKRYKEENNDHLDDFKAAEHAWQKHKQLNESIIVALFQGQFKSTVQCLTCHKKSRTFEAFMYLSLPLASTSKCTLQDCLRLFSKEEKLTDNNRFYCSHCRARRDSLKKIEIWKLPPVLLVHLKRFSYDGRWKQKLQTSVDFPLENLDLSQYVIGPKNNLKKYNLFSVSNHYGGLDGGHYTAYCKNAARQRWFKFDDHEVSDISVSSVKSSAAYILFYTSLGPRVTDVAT
How it was run: as §1

Measured: log2 ratio of Biotin-Ahx-Ub-VS probe labelling

Sequence of USP46 (P62068 whole entry): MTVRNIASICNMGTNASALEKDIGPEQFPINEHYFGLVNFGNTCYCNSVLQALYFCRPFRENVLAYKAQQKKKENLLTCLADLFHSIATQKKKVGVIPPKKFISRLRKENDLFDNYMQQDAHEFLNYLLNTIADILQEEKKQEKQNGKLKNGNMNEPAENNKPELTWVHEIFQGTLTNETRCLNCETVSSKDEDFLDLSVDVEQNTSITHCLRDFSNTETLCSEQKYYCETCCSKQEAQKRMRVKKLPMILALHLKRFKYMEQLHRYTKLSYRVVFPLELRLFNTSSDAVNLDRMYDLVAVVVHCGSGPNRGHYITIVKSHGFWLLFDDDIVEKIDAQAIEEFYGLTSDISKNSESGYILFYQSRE
Sequence of USP54 (Q70EL1 whole entry): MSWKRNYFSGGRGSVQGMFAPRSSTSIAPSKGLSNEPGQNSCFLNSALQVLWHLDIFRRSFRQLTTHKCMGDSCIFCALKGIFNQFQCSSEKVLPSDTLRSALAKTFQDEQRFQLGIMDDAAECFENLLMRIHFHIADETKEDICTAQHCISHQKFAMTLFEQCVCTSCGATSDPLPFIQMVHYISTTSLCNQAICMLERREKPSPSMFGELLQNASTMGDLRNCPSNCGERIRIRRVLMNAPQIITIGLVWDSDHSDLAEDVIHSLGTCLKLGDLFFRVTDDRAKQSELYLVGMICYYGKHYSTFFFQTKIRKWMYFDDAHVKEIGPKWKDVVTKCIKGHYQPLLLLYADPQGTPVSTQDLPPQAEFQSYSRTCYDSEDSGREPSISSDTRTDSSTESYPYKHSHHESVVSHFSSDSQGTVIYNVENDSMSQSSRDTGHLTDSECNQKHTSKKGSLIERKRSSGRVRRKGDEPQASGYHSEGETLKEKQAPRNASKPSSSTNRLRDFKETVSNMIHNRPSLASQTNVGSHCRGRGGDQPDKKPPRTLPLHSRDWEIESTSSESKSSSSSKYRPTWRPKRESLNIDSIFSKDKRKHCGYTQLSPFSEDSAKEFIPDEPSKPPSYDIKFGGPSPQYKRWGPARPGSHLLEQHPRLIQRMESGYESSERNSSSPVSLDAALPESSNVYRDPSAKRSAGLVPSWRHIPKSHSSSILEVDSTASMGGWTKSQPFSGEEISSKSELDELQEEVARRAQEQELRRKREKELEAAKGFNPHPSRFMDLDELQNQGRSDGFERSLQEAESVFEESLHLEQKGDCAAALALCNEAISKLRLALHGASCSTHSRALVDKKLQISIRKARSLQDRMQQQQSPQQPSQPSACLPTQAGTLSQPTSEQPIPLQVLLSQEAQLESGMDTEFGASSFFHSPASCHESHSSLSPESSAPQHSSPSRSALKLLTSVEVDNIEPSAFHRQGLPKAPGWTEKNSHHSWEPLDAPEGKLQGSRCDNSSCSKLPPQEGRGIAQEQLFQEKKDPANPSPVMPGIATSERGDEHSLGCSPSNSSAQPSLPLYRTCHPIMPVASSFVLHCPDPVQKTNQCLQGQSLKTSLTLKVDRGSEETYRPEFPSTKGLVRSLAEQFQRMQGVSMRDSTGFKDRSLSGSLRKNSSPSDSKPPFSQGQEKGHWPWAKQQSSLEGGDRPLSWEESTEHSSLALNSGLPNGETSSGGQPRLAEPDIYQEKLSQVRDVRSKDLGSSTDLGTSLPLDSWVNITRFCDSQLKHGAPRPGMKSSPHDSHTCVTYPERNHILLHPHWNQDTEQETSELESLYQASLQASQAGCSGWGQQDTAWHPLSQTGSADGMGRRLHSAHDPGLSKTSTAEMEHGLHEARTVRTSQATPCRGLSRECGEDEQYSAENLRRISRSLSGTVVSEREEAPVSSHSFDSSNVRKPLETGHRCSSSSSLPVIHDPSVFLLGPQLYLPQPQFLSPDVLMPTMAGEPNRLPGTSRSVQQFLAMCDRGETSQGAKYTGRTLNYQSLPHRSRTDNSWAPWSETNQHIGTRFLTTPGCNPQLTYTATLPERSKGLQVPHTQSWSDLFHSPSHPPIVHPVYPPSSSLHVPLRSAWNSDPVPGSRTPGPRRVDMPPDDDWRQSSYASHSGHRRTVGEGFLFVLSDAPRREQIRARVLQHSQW
Sequence of USP7 (Q93009 whole entry, looked up): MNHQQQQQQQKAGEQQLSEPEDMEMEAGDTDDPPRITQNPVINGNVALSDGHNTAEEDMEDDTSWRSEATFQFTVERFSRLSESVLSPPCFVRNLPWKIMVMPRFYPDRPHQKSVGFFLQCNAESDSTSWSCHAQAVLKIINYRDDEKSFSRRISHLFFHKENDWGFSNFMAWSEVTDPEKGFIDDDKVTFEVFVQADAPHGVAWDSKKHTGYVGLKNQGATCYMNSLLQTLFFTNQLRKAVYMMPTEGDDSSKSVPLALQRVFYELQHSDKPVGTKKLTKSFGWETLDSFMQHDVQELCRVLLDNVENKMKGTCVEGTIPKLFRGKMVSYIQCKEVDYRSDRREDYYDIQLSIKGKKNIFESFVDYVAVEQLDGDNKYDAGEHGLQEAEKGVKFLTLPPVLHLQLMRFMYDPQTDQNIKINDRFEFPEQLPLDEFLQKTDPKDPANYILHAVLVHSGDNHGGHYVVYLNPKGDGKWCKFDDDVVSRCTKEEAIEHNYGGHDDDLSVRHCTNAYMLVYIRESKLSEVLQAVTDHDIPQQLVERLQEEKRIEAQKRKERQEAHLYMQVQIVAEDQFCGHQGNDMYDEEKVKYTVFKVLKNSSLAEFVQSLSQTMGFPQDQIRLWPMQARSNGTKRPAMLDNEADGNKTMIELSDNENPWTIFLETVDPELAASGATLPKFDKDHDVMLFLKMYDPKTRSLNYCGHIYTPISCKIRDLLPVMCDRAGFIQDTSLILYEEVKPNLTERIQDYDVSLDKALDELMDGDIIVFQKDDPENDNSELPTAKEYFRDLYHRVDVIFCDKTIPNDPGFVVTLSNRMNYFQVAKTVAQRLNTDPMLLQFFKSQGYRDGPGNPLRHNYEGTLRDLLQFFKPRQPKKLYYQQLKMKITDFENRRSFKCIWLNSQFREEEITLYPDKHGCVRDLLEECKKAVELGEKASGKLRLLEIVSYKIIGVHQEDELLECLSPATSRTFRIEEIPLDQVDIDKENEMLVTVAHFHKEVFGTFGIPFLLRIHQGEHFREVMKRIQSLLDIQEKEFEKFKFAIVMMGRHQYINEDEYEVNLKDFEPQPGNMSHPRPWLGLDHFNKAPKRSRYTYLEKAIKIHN

Cc1ccc2nnc(CNC(=O)CCl)n2c1
inactive: [1] 0.336 | [2] -0.000756 | [3] 0.13 | [4] -0.0762 | [5] 0.114 | [6] 0.357 | [7] 0.0284 | [8] 0.28
